Bioassay records deposited in PubChem BioAssay by several laboratories.
Shown are actives, neighbours in structure and some others; about 3.1% of the full set was active somewhere.
Mot1-301 SUMO = blocks SUMOylation pathway, rescuing yeast Mot1-301 growth. S. cerevisiae Mot1-301 growth rescue, ATP luminescence, 38.5C; percent above DMSO median, 100 means doubled. growth rescue, % at 18.8 µM. actives 1% (n = 320,000). AID 2716;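 active means every valid replicate shows activation above 250% relative to neutral control wells; inactive means the rest, any valid replicate at or below 250%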;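 further: OY570 slx delta 5 strain wells were the positive control but not used for scaling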
Calb FLC = C. albicans growth modulation with fluconazole; actives 0.57% (n = 300,000); C. albicans CaCi-2 (fluconazole-resistant clinical isolate) + fluconazole, Alamar Blue growth, 48 h; growth inhibition, % (concentration not given with the values);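 active means growth inhibition above about 58% in most replicates, limit read from the data, passing the limit was not always enough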;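 further: all wells also contain fluconazole at 8 µg/ml as a sub-toxic cotreatment; 0% = median of DMSO wells and 100% = median of geldanamycin control wells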
NadD block = NadD (S. aureus) enzyme inhibition; purified NadD enzyme, colorimetric absorbance read-out; inhibition, % at 20 µM; AID 602399; actives 0.78% (n = 360,000); in the data active means inhibition above about 26%
ATG4B inh = blocks human ATG4B protease cleavage of LC3 substrate; Q9Y4P1; ATG4B cleavage of LC3-PLA2, NBD-HPC fluorescence, 1 h; inhibition, % at 8.33 µM; actives 0.51% (n = 340,000); in the data active means inhibition above about 40%
FAS TE block = FAS thioesterase (human) inhibition; P49327; recombinant FAS-TE, OMFH fluorogenic substrate, fluorescence endpoint; inhibition, % at 15 µM; actives 0.67% (n = 360,000); AID 602261;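 active means compounds whose normalised, plate-corrected inhibition of enzyme fluorescence in the single-dose primary screen is 50% or more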;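 further: 0% = DMSO with enzyme and 100% = substrate without enzyme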
Target sequence (P49327 whole entry, looked up): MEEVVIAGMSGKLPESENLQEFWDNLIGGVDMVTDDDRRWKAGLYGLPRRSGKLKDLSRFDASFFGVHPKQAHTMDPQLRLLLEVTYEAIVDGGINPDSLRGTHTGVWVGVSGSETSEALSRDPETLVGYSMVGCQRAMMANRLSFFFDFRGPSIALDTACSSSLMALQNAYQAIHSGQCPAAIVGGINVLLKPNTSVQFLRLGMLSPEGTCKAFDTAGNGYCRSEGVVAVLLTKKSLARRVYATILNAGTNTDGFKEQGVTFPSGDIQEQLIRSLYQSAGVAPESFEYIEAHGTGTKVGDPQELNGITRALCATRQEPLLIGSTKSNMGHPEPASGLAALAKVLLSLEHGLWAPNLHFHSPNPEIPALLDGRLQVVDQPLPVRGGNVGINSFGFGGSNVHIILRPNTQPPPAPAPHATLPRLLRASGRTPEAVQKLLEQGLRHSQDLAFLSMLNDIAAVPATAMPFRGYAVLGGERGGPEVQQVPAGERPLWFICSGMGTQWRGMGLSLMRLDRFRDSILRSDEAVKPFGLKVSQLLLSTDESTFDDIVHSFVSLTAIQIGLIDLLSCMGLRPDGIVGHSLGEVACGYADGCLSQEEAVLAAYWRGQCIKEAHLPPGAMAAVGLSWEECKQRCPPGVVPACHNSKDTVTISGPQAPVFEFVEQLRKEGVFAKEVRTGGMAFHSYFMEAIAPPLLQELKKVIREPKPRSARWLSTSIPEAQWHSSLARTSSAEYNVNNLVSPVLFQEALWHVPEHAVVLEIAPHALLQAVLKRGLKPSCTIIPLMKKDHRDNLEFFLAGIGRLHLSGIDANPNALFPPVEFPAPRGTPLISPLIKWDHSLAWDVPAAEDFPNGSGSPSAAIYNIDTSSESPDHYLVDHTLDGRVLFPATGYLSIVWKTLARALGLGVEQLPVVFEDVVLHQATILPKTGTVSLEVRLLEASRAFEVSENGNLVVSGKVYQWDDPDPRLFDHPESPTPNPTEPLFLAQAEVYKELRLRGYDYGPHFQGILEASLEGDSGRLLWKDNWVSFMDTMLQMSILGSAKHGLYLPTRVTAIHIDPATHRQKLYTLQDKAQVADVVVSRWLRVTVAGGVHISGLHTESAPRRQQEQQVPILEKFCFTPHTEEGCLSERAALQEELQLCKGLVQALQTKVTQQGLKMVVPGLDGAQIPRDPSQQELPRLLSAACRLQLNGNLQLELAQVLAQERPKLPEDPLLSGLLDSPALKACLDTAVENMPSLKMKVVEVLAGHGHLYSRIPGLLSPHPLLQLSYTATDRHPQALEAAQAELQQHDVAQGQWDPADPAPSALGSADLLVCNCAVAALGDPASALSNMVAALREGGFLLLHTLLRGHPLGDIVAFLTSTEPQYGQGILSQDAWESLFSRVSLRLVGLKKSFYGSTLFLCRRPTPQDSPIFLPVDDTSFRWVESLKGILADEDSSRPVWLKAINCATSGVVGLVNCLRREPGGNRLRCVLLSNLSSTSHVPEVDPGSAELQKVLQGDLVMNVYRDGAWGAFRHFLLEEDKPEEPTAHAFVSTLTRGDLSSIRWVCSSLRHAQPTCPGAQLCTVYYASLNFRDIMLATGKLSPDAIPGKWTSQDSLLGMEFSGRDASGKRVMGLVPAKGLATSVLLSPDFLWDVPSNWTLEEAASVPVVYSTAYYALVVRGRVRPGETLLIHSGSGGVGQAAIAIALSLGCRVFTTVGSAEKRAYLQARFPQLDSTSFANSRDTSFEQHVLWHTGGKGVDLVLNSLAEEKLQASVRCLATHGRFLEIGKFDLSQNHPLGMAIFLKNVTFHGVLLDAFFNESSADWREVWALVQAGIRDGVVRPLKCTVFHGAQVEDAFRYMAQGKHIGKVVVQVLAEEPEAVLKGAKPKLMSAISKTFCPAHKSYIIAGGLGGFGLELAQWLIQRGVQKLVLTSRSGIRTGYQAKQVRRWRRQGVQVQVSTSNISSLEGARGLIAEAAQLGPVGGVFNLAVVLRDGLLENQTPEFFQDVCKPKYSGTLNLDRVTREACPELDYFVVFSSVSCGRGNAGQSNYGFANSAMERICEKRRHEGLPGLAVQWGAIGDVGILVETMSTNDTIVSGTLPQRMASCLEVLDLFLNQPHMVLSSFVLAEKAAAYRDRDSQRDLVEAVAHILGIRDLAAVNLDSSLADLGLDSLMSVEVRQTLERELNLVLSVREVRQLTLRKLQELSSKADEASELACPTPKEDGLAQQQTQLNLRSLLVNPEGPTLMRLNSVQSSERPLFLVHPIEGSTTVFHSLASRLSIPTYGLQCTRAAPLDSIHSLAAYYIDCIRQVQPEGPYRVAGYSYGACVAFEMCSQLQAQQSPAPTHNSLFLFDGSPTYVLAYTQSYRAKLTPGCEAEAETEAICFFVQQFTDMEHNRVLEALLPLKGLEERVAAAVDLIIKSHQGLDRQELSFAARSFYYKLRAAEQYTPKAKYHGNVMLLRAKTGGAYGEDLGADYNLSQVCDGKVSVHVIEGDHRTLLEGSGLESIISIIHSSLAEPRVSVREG
* marks the source's active call; other numbers are inactive results; . = no result shown; + = active, no number.

SMILES	Mot1-301 SUMO	Calb FLC	NadD block	ATG4B inh	FAS TE block
COc1ccc(/C(N)=N/OC(=O)/C=C/c2ccccc2)cc1	154	-17	0	-12	1
O=C(Nc1ccncc1)c1cc(S(=O)(=O)N2CCOCC2)ccc1Cl	0	-10	-2	-4	-12
COc1ccc(NS(=O)(=O)c2ccc(C)cc2)c([N+](=O)[O-])c1	399	22	-4	0	1
OC(c1ccc(F)c(F)c1)c1nc(-c2cccc(C(F)(F)F)c2)cs1 (configuration not stated)	.	.	-11	.	34
O=C(Nc1ncccc1O)c1ccc(Cl)c(S(=O)(=O)N2CCCC2)c1	.	.	-6	.	-3
Cc1[nH]c2ccccc2c(=O)c1CN(C)Cc1ccccc1	331*	-3	-1	1	-9
Cc1occc1C(=O)N1CCCC(Nc2ccc(F)cc2)C1 (configuration not stated)	-2	0	0	0	-3
N#Cc1ccc(NC(=O)Cn2cnc(S(=O)(=O)N3CCCC3)c2)cc1	-6	3	-3	5	-4
CSCCC1NC2(C(=O)Nc3c(C)cc(Cl)cc32)[C@@H]2C(=O)N(C3CCCC3)C(=O)[C@H]12 (some centres not stated)	-14	84*	8	-12	9
CC(C)(C)OC(=O)NCCCC[C@H](NC(=O)c1[nH]cnc1C(=O)N[C@@H](Cc1ccccc1)C(=O)OC(C)(C)C)C(=O)OC(C)(C)C	-1	-4	13	-9	21
O=S(=O)(c1ccc(Cl)s1)N1CCCc2cccc(O)c21	1	68*	1	7	26
COc1ccc(/C=C(/NC(=O)c2ccccc2)C(=O)N/N=C/c2cccs2)cc1OC	125	-41	7	-10	-4
O=C(OCc1ccccc1)N1Cc2ccnnc2CC1c1ccccc1Br (configuration not stated)	.	.	0	.	1
CSc1ccc(/C=C/C(=O)Nc2ccccc2)cc1	.	119*	-4	-1	1
O=C(COC(=O)COc1ccc(Br)cc1)NCc1ccccc1	2	.	-9	-6	-7
C=CCc1cccc(/C=N/NC(=O)CNc2cccc3ccccc23)c1O	115	92*	7	1	27
O=C(O)c1ccc(CNC(=O)c2ccccc2NC(=O)c2cccc([N+](=O)[O-])c2)cc1	-9	3	-3	7	-5
CCc1ccc(N2C(=O)CN(Cc3ccccc3)C2=S)cc1	-4	-5	-7	12	10
Cc1ccc(C)c(S(=O)(=O)/N=C2\C=C(NS(=O)(=O)c3ccccc3)C(=O)c3ccccc32)c1	-31	67	29*	-4	8
CCN(CC)c1nc(-c2ccccn2)nc(-c2ccccc2)c1C#N	1	103*	6	-4	4
O=C(NCCNC(=O)C(c1ccccc1)c1ccccc1)c1ccco1	156	111*	-5	-10	1
COc1ccc(OCCN2CCC(C(=O)NC(c3ccc(Cl)cc3)c3cnccn3)CC2)cc1 (configuration not stated)	.	.	-8	.	-6
O=C(N/N=C/c1ccc(Cl)cc1Cl)Nc1ccccc1	16	117*	4	-6	5
CC(OC(=O)c1ccc(F)c(S(=O)(=O)N2CCOCC2)c1)C(=O)NC1CCCC1 (configuration not stated)	.	.	6	5	-5
Cc1cc(-c2csc(N)n2)c(C)n1-c1ccc(Cl)c(Cl)c1	15	-4	36*	28	-18
SMILES	Mot1-301 SUMO	Calb FLC	NadD block	ATG4B inh	FAS TE block
CCCOc1ccc(NC(=O)C2CC(=O)N/C(=N/N=C(C)/C=C/c3ccc(N(C)C)cc3)S2)cc1 (configuration not stated)	-2	-11	56*	19	5
CCOn1c(-n2nc(C)cc2C)nc2ccccc2c1=O	-16	-2	-4	-15	-9
O=C(CN(Cc1ccccc1)C(=O)CNS(=O)(=O)c1ccc(F)cc1)NCc1ccco1	-9	-2	-1	-9	4
CCOC(=O)c1c(NC(=O)C2Cc3ccccc3C(=O)O2)sc2c1CCCC2 (configuration not stated)	10	104*	2	3	3
CC1OC(C(C)(C)C)Cc2[nH][nH]c(=O)c21 (configuration not stated)	.	.	3	.	-8
CC1CN(C(=S)Nc2cccc([N+](=O)[O-])c2)CC(C)O1 (configuration not stated)	3	121*	-3	-2	15
CC1CCN(C(=O)Cn2c3ccccc3c3nc4n(c(=O)c32)CCS4)CC1	269	91*	6	-5	0
CNC(=S)N1N=C(c2ccccc2)CC1c1ccccc1Cl (configuration not stated)	-2	65*	-2	-4	34
CN(Cc1ccccc1)C(=O)COc1cccnc1[N+](=O)[O-]	-8	1	-4	-11	-2
O=C(NNc1cccc(Cl)c1)c1cccnc1Cl	344*	33*	-5	-5	1
C=CCc1cccc2cc(C(=O)Nc3ccc(S(=O)(=O)Nc4nnc(CC)s4)cc3)c(=O)oc12	-4	-3	50*	-13	8
Cc1ccc(C(=O)OCn2ncc(Cl)c(Cl)c2=O)cc1	49	114*	2	2	23
O=C(N/N=C/c1cc(Br)ccc1O)c1cccc(N2CCCC2=O)c1	27	94*	7	-8	20
O=C(C[n+]1cc(-c2ccc(Cl)c(Cl)c2)n2c1CCC2)N1c2ccccc2Sc2ccccc21	-13	107*	21	13	49
CC(Oc1ccccc1F)c1nnc(SCC(=O)Nc2ccc(N3CCOCC3)cc2)o1 (configuration not stated)	-7	.	0	-8	-4
COc1ccccc1NC1=C(N2CCCCC2)C(=O)c2ccccc2C1=O	13	93*	-1	-2	-1
O=C1/C(=C\c2ccccn2)SC(=S)N1c1ccc(S(=O)(=O)Nc2nccs2)cc1	-25	-8	44*	-6	-2
O=C(N=Nc1c(O)[nH]c2ccc(F)cc12)c1ccc(NS(=O)(=O)c2cccs2)cc1	6	.	39*	1	-1
COc1cc(NC(=O)COC(=O)CC(NC(C)=O)c2ccccc2)cc(OC)c1 (configuration not stated)	352*	4	0	-8	-2
O=C(O)c1cccc(S(=O)(=O)N2CCN(S(=O)(=O)c3ccc4ccccc4c3)CC2)c1	.	.	-6	-3	-4
O=C(Cc1cccc(NC(=O)C2CCCN(C(=O)CCc3ccccc3)C2)c1)Nc1cccc(C(=O)N2CCCC2)c1 (configuration not stated)	44	.	5	-14	-2
CCCc1cc(=O)[nH]c(SCC(=O)Nc2ccc(Br)cc2)n1	199	2	2	-1	-2
C=CCn1c(N)nc2ccccc21	27	82*	-2	1	-4
COc1c(Br)cc([N+](=O)[O-])c(OC)c1C(=O)NC(=O)Nc1cc(Cl)cc(Cl)c1	-8	-1	8	-13	-1
